Structures can show the parent of a compound that is named as a salt. Hit rate of the full screen: of about 2,100 compounds, about 180 (8.6%) showed an effect of 50% or more. The list comes from a sample in which strong results are over-represented; it also holds similar structures and randomly drawn compounds.
system: MOLM1 and UCSD/AML1 (averaged); assay: cell viability relative to DMSO control (POC); higher = less growth inhibition; conditions: 1 µM; 72 h
Method: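 Primary viability screen in the 3q26 EVI1-high AML cell lines MOLM1 and UCSD/AML1 (1.5e3 cells/well, 384-well), compounds at 1 uM for 72 h. ATP CellTiter-Glo read-out given as percent of viable cells over DMSO control (POC), averaged over duplicates. DMSO was the negative control and 5 uM etoposide the positive control. This mapping covers the MicroSource Spectrum and Selleck anticancer libraries (drug names).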

| SMILES | cell viability [%] |
| --- | --- |
| CC1(C)CC2C1CCC1(C)OC1CCC2(C)O (configuration not stated) | 95.8 |
| Cc1cc(O)c(C)c(O)c1C(=O)O | 97.3 |
| O=C(NC1CCNCC1)c1n[nH]cc1NC(=O)c1c(Cl)cccc1Cl | 13.3 |
| NC1=NCCN1CC(=O)O | 95.6 |
| CC(C)(C)Cn1c(N)nc2ccc(-c3[nH]c(C(C)(C)C)nc3-c3ccc(F)cc3)nc21 | 91 |
| C[C@@H](Oc1cc(-c2cnn(C3CCNCC3)c2)cnc1N)c1c(Cl)ccc(F)c1Cl | 21.4 |
| NC(=O)Nc1sc(-c2ccc(F)cc2)cc1C(N)=O | 42.3 |
| OC[C@H]1O[C@@H](O[C@H]2[C@H](O)[C@@H](O)[C@@H](O)O[C@@H]2CO)[C@H](O)[C@@H](O)[C@@H]1O | 105 |
| CCC(=O)OC1[C@@H]2CC3=C4CC(=O)O[C@@H](c5ccoc5)[C@]4(C)CCC3[C@@](C)(C2=O)[C@@H](CC(=O)OC)C1(C)C (some centres not stated) | 88.5 |
| COc1ccc(-c2coc3c(OC)c(OC)cc(O)c3c2=O)cc1 | 101 |
| C#CCCCCCCCCCCCC(O)CC(O)COC(C)=O (configuration not stated) | 88.5 |
| C[C@]12CC[C@@H]3c4ccc(O)cc4CC[C@H]3[C@@H]1CC[C@@H]2O [Estradiol] | 96.7 |
| C[C@]12CC[C@@H]3c4ccc(O)cc4CC[C@H]3[C@@H]1CC[C@@H]2O | 91.5 |
| COc1cc2c(cc1O)CC[C@@H]1[C@@H]2CC[C@]2(C)[C@@H](O)CC[C@@H]12 [2-Methoxyestradiol] | 13.7 |
| COc1ccc2c(c1)CC[C@@H]1[C@@H]2CC[C@]2(C)[C@@H](O)CC[C@@H]12 | 96.8 |
| CC[C@H](/C=C/[C@@H](C)[C@H]1CC[C@H]2[C@@H]3CCC4=CC(=O)CC[C@]4(C)[C@H]3CC[C@]12C)C(C)C | 108 |
| CC(=O)CCCCn1c(=O)c2c(ncn2C)n(C)c1=O | 104 |
| COc1c(O)cc2oc3cc(O)c(CC=C(C)C)c(O)c3c(=O)c2c1CC=C(C)C [alpha-MANGOSTIN] | 95.2 |
| COc1cc(C(C)=O)cc(OC)c1O | 105 |
| COC(=O)C[C@H]1C(C)(C)C(=O)[C@@H]2CC3C4=CC(=O)O[C@@H](c5ccoc5)[C@]4(C)CC[C@@H]3[C@@]1(C)C2=O (some centres not stated) | 98.6 |
| O=C(c1ccc(OCCN2CCCCC2)cc1)c1c(-c2ccc(O)cc2)sc2cc(O)ccc12 [Evista (Raloxifene Hydrochloride)] | 95.1 |

| SMILES | cell viability [%] |
| --- | --- |
| O=C(Cc1ccc(-c2ccc(OCCN3CCOCC3)cc2)cn1)NCc1ccccc1 | 8.82 |
| CCCCOc1ccc(OCCCN2CCOCC2)cc1 | 97.5 |
| O=C(c1ccc(OCCN2CCCCC2)cc1)c1c(-c2ccc(O)cc2)sc2cc(O)ccc12 | 83.3 |
| COC(=O)C(Cc1ccccc1)NC(=O)/C(=C1/OC(=O)C(c2ccccc2)=C1O)c1ccccc1 (configuration not stated) | 105 |
| CC1(C)CC[C@]2(C(=O)O)CC[C@]3(C)C(=CCC4[C@@]5(C)CC[C@@H](O)C(C)(C)C5CC[C@]43C)C2C1 (some centres not stated) | 102 |
| COc1ccc(-c2coc3cc(O)ccc3c2=O)c(O)c1O | 99.7 |
| CC(=O)O[C@H]1CC[C@]2(C)[C@H]3CC[C@@]4(C)[C@H](c5ccoc5)OC(=O)[C@H]5O[C@]54[C@]3(C)[C@H](OC(C)=O)C[C@H]2C1(C)C [3beta-ACETOXYDEOXODIHYDROGEDUNIN] | 91.2 |
| COc1ccc2oc(-c3ccccc3)c(OC)c(=O)c2c1 | 98.7 |
| COc1ccc(-c2cc(=O)c3c(OC)c(OC)c(OC)cc3o2)cc1OC | 105 |
| COc1ccc([C@@H]2CC(=O)c3c(O)cc(O[C@@H]4O[C@H](CO[C@@H]5O[C@@H](C)[C@H](O)[C@@H](O)[C@H]5O)[C@@H](O)[C@H](O)[C@H]4O)cc3O2)cc1O | 92.8 |
| c1ccc(-c2nn3c(c2-c2ccnc4cc(OCCN5CCOCC5)ccc24)CCC3)nc1 | 94.6 |
| CC12CCC3C(CC3(C)C)C(C)(CCC1=O)O2 (configuration not stated) | 103 |
| C=CCSCC(N)C(=O)O (configuration not stated) | 121 |
| CCCCc1nc2cc(/C=C/C(=O)NO)ccc2n1CCN(CC)CC [SB939 (Pracinostat)] | 1.57 |
| CC1=CC(=O)CC(C)(C)C1(O)/C=C/C(C)=C\C(=O)O (mixture of isomers) [ABSCISIC ACID (cis,trans; +/-)] | 102 |
| O=Cc1ccccc1O[C@@H]1O[C@H](CO)[C@@H](O)[C@H](O)[C@H]1O | 102 |
| C[C@H](NC(=O)Cc1cc(F)cc(F)c1)C(=O)N[C@H](C(=O)OC(C)(C)C)c1ccccc1 | 76.1 |
| COc1cc(OC)c2c(OC)c(-c3ccc4c(c3)OCO4)c(=O)oc2c1 | 101 |
| COc1cc(OC)c2c(c1)OC(c1ccccc1)CC2=O (configuration not stated) | 105 |
| COc1cc2c3cc1Oc1cc(ccc1O)C[C@@H]1c4c(cc(OC)c(O)c4Oc4ccc(cc4)C[C@@H]3N(C)CC2)CC[N+]1(C)C | 100 |
| NC(=O)Nc1cc(-c2cccc(F)c2)sc1C(=O)N[C@H]1CCCNC1 | 5.84 |

| SMILES | cell viability [%] |
| --- | --- |
| CC(=O)O[C@H]1C[C@@H](OC(C)=O)C(C)(C)C2CC(=O)[C@]3(C)C(CC[C@@]4(C)[C@H](C(=O)O)OC(=O)C5OC543)[C@]21C (some centres not stated) | 89.8 |
| CC(=O)O[C@H]1C[C@@H](OC(C)=O)C(C)(C)[C@@H]2C[C@@H](OC(C)=O)[C@@]3(C)C4=CC(=O)O[C@@H](c5ccoc5)[C@]4(C)CC[C@@H]3[C@@]12C | 94.5 |
| COC1=CC(=O)C(O)=C/C1=C\C=C\c1ccccc1 | 95 |
| Cc1cc(O)cc(O)c1C(=O)O | 115 |
| NCCC(=O)N[C@@H](Cc1c[nH]cn1)C(=O)O | 89.7 |
| O=C(O)C1CC([C@@H]2CCCCN2)CN2CCCCC12 (some centres not stated) | 101 |
| CC(C)n1nc(-c2ccc3oc(N)nc3c2)c2c(N)ncnc21 | 21.6 |
| CCN1CCN(Cc2ccc(-c3cc4c(N[C@H](C)c5ccccc5)ncnc4[nH]3)cc2)CC1 | 53.4 |
| COC(=O)c1c(C)c2c(c(C)c1O)OC(=O)c1c(C)c(Cl)c(O)c(Cl)c1O2 | 108 |
| O=C(Cc1cccs1)N[C@@H]1C(=O)N2C(C(=O)[O-])=C(C[n+]3ccccc3)CS[C@H]12 | 96.4 |
| COC1=CC(=O)C(C(=O)c2ccccc2)=CC1=O | 103 |
| C[C@]1(c2nc3c(C(N)=O)cccc3[nH]2)CCCN1 [ABT-888 (Veliparib)] | 101 |
| Cc1ccc(NC(=O)c2cccc(C(C)(C)C#N)c2)cc1Nc1ccc2ncn(C)c(=O)c2c1 | 42.7 |
| Cc1ccc(C(=O)Nc2ccc(S(=O)(=O)O)c3cc(S(=O)(=O)O)cc(S(=O)(=O)O)c23)cc1NC(=O)c1cccc(NC(=O)Nc2cccc(C(=O)Nc3cc(C(=O)Nc4ccc(S(=O)(=O)O)c5cc(S(=O)(=O)O)cc(S(=O)(=O)O)c45)ccc3C)c2)c1 | 111 |
| COC(=O)Nc1ccc(-c2nc(N3CCOCC3)c3cnn(C4CCN(C(=O)OC)CC4)c3n2)cc1 | 25.9 |
| c1ccc2c(-c3cnn4cc(-c5ccc(N6CCNCC6)cc5)cnc34)ccnc2c1 | 37.8 |
| NC1(C(=O)O)CCCC1 | 93.7 |
| CN(C)Cc1c(C(=O)NCCOc2ccc(C(=O)NO)cc2)oc2ccccc12 | 1.01 |
| CC/C(=C(\c1ccccc1)c1ccc(OCCN(C)C)cc1)c1ccccc1 [Tamoxifen Citrate (Nolvadex)] | 53.6 |
| COc1cc(C(=O)NCc2ccc(OCCN(C)C)cc2)cc(OC)c1OC | 97.1 |
| CC/C(=C(\c1ccccc1)c1ccc(OCCN(C)C)cc1)c1ccccc1 | 105 |

| SMILES | cell viability [%] |
| --- | --- |
| C=CCSCC=C | 97.3 |
| CCCc1cc(OC)c2c(c1)OCO2 | 90.2 |
| C[C@H](NC(=O)Cc1cc(F)cc(F)c1)C(=O)N[C@@H]1C(=O)N(C)c2ccccc2-c2ccccc21 | 101 |
| COc1c(C)c2c(c(O)c1C/C=C(\C)CCC(=O)O)C(=O)OC2 | 44 |
| COc1c(C)c2c(c(O)c1C/C=C(\C)CCC(=O)OCCN1CCOCC1)C(=O)OC2 [Mycophenolate mofetil (CellCept)] | 53 |
| COc1c(C)c2c(c(O)c1C/C=C(\C)CCC(=O)O)C(=O)OC2 [Mycophenolic (Mycophenolate)] | 42.4 |
| COC1=C(OC)C(=O)C(C/C=C(\C)CC/C=C(\C)CC/C=C(\C)CC/C=C(/C)CC/C=C(\C)CC/C=C(\C)CC/C=C(\C)CC/C=C(\C)CC/C=C(\C)CCC=C(C)C)=C(C)C1=O | 85.7 |
| C=C[C@@]1(C)CC(=O)[C@@]2(O)[C@](C)(O1)[C@@H](O)[C@@H](O)C1C(C)(C)CC[C@H](O)[C@@]12C (some centres not stated) | 98.8 |
| COc1ccc(C(=O)O)c(O)c1OC | 97.8 |
| COc1ccc([C@H]2COc3c(ccc(O)c3OC)C2)c(OC)c1O | 116 |
| CC(C=CC(=O)NO)=CC(C)C(=O)c1ccc(N(C)C)cc1 (configuration not stated) [Trichostatin A (TSA)] | 1.52 |
| O=C(Cn1ccnc1[N+](=O)[O-])NCCO | 94.5 |
| Cc1csc(-c2nnc(Nc3ccc(Oc4ncccc4-c4ccnc(N)n4)cc3)c3ccccc23)c1 | 51.5 |
| CN(C)c1ccc(C(=C2C=CC(=[N+](C)C)C=C2)c2ccc(N(C)C)cc2)cc1 | 0.942 |
| N=C1C=CC(=C(c2ccc(N)cc2)c2ccc(N)cc2)C=C1 | 82.5 |
| CCCCCCCCCCCCCc1ccco1 | 97.1 |
| C[C@H](CCC(=O)O)[C@H]1CC[C@H]2[C@@H]3CC[C@@H]4CCCC[C@]4(C)[C@H]3CC[C@]12C | 98.9 |
| C[C@@H]1O[C@@H](O[C@H]2[C@H](O[C@H]3CC[C@@]4(C)[C@@H](CC[C@]5(C)[C@@H]4CC=C4[C@@H]6CC(C)(C)CC[C@]6(C(=O)O[C@@H]6O[C@H](CO[C@@H]7O[C@H](CO)[C@@H](O[C@@H]8O[C@@H](C)[C@H](O)[C@@H](O)[C@H]8O)[C@H](O)[C@H]7O)[C@@H](O)[C@H](O)[C@H]6O)CC[C@]45C)[C@]3(C)CO)OC[C@H](O)[C@@H]2O)[C@H](O)[C@H](O)[C@H]1O | 89.5 |
| COCC[n+]1c2c(n(Cc3cnccn3)c1C)C(=O)c1ccccc1C2=O [YM155 (Sepantronium Bromide)] | 3.93 |

Source: the supplement of paper PMC11150407
